Measurements taken from PubChem BioAssay.
The source made the active and inactive calls. Unless noted, how the calls were made is not given here.

Columns and labels:
[1] = resazurin metabolic signal in HepG2 cells – cell-based, resazurin fluorescence, 24 h, PK04 Diversity Set, profiling panel (AID 1172); details: HepG2 viability, higher = more signal
[2] = budding yeast growth changes without added modifier – OD600, strain BY4716, 24 h, basal condition, primary screen (AID 1173); details: S. cerevisiae BY4716 growth, OD600, 24 h; higher = more signal, called active from +8 up or from −8 down
[3] = viability profiling in MM1S myeloma cells – cell-based, resazurin fluorescence, basal, 24 h, PK04 Diversity Set, profiling panel (AID 1174); details: higher = more signal, called active from +8 up or from −8 down;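 further: MM1S multiple myeloma cell line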
[4] = biological target: Dihydroorotate dehydrogenase (quinone), mitochondrial (Plasmodium falciparum (isolate 3D7)) (UniProt Q08210); assay: inhibition of P. falciparum DHODH – biochemical, C-terminal His tag, absorbance 600 nm, primary screen (AID 1175); details: PfDHODH enzyme, DCIP absorbance 600 nm; higher = more signal, called active from +8 up or from −8 down;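 further: recombinant parasite enzyme with a five histidine tag at its C terminus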
[5] = inhibition of PAO1 biofilm formation – strain PAO1, LB-PBS medium, absorbance 600 nm, primary screen (AID 1176); details: P. aeruginosa PAO1 growth/biofilm, A600, 12 h; higher = more signal
[6] = growth modulation of vineyard yeast isolate – strain RM11-1a, OD600, basal, 24 h, primary screen (AID 1177);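 further: cultures grown under basal conditions with no added stressor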; details: S. cerevisiae RM11-1a growth, OD600, 24 h; higher = more signal, called active from +8 up or from −8 down
[7] = growth of efflux-deficient E. coli DRC39 – strain DRC39, OD650, 24 h, E. coli filamentation inducers, primary screen (AID 1178);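 further: growth measured as culture turbidity by optical density at 650 nm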; details: E. coli DRC39 acrAB, higher = more signal, called active from +8 up or from −8 down
[8] = growth of efflux-deficient E. coli DRC39 – strain DRC39, OD650, 48 h, E. coli filamentation inducers, primary screen (AID 1179);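 further: screen aims at cell division blockers that make cells filament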; details: E. coli DRC39 delta-acrAB growth, higher = more signal, called active from +8 up or from −8 down
[9] = viability profiling in RPMI8226 myeloma cells – cell-based, resazurin fluorescence, basal, 24 h, PK04 Diversity Set, profiling panel (AID 1180); details: higher = more signal;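 further: RPMI8826 multiple myeloma cell line at 5000 cells per well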
[10] = biological target: E3 ubiquitin-protein ligase XIAP (Homo sapiens) (UniProt P98170); assay: small molecules binding XIAP protein – biophysical, small-molecule microarray, fluorescence 635 nm, primary screen (AID 1181); details: higher = more signal;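 further: score merges 667 nm emission and signal to noise over triplicate slides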
[11] = test system: XIP peptide (Xip251-270) binding; assay: XIP fragment 251-270 binding compounds – biochemical, small-molecule microarray, fluorescence 635/667 nm, 0.1 µg/mL protein, primary screen (AID 1182); details: fluorescent protein binding, 635 nm, higher = more signal, called active from +8 up or from −8 down
XIP peptide (Xip251-270) = assay: compounds binding XIP fragment 251-270 – biochemical, small-molecule microarray, fluorescence 635/667 nm, 0.5 µg/mL protein, primary screen (AID 1183); details: fluorescence 635 nm, higher = more signal
[12] = blood-stage malaria parasite viability loss – strain 3D7, DAPI fluorescence, 100 nL, primary screen (AID 1184);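 further: parasites grown inside human red blood cells in medium with human serum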; details: P. falciparum 3D7 growth, 3 d, higher = more signal
[13] = biological target: Homeobox protein Hox-A13 (Mus musculus) (UniProt Q62424); assay: disruptors of Hoxa13 oligonucleotide interaction – biochemical, fluorescence polarization, labeled oligonucleotide, primary screen (AID 1185); details: Hoxa13:DNA binding, 15 min, higher = more signal, called active from +8 up or from −8 down
[14] = blockers of DNA damage checkpoint Chk1 activation – imaging, HeLa, hydroxyurea, phospho-Chk1 antibody, percent positive cells, primary screen (AID 1186); details: hydroxyurea-induced phospho-Chk1 immunofluorescence imaging, higher = more signal
[15] = blockers of DNA damage checkpoint Chk1 activation – imaging, HeLa, hydroxyurea, phospho-Chk1 nuclear intensity, primary screen (AID 1187); details: hydroxyurea-induced phospho-Chk1 immunofluorescence imaging, higher = more signal

Homeobox protein Hox-A13 (Mus musculus), sequence (Q62424 whole entry, looked up): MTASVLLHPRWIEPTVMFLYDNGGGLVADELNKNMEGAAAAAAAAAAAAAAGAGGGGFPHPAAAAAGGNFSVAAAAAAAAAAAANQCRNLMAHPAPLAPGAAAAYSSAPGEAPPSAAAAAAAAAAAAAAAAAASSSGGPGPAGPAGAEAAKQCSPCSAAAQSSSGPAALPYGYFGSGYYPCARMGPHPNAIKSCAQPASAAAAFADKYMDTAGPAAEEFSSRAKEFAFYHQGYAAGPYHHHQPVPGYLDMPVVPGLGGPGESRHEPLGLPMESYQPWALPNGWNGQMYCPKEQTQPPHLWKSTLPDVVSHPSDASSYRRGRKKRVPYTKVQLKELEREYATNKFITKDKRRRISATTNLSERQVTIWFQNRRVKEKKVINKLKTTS
Dihydroorotate dehydrogenase (quinone), mitochondrial (Plasmodium falciparum (isolate 3D7)), sequence (Q08210 whole entry, looked up): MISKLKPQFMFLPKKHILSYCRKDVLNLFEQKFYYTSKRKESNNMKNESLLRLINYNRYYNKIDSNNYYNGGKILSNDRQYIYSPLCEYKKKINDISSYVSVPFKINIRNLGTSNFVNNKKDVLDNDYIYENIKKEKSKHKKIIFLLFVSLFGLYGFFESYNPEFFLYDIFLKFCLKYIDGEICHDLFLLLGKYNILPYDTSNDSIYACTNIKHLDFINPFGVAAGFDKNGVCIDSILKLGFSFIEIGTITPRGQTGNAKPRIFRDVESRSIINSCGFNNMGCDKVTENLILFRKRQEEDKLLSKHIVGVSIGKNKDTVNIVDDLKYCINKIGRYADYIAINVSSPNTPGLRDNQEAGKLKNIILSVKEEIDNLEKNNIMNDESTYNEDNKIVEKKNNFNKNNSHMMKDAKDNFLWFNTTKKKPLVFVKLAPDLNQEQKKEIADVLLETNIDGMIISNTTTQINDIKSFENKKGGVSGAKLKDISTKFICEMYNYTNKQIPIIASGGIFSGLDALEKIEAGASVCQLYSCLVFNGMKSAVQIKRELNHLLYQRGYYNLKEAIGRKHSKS
E3 ubiquitin-protein ligase XIAP (Homo sapiens), sequence (P98170 whole entry, looked up, the tested form may be a part): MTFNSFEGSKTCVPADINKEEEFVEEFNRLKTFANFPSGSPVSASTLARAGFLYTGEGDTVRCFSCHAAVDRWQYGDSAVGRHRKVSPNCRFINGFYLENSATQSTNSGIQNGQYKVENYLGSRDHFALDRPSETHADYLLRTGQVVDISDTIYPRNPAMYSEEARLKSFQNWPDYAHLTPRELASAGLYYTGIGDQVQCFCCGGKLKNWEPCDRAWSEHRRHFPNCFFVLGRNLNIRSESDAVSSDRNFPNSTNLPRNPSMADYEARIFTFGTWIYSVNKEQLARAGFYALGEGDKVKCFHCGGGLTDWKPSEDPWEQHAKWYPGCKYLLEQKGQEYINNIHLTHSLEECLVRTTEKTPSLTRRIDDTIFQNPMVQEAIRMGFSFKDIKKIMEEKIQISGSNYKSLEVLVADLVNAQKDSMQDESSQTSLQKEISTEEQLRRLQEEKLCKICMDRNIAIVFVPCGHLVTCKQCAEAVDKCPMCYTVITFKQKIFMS

Compound	z-score [1]	z-score [2]	z-score [3]	composite z-score [4]	z-score [5]	z-score [6]	z-score [7]	z-score [8]	z-score [9]	composite z-score [10]	composite z-score [11]	composite z-score (XIP peptide (Xip251-270))	z-score [12]	z-score [13]	z-score [14]	z-score [15]
O=C1N(Cc2ccccc2)c2ccccc2[C@@H]2OC(c3ccc(OCCCO)cc3)=N[C@]12Cc1ccccc1	-0.408	-0.87 (inactive)	-3.68 (inactive)	1.07 (inactive)	1.25 (inactive)	2.06 (inactive)	1.29 (inactive)	0.259 (inactive)	-2.78	-0.0749	0.0973 (inactive)	0.862	-2.45	-2.22 (inactive)	-0.389 (inactive)	-0.321 (inactive)
CCOC(=O)C[C@H]1[C@H](OC(=O)c2cc3ccccc3oc2=O)[C@@H](NC(=O)c2ccc(-c3ccccc3)cc2)c2cc(OCCCO)ccc2N1C(=O)c1ccc2ccccc2n1	0.867	0.753 (inactive)	0.389 (inactive)	-0.0286 (inactive)	-0.0218 (inactive)	1.54 (inactive)	0.97 (inactive)	0.211 (inactive)	0.0692	0.023	0.155 (inactive)	0.339	-0.949	-2.27 (inactive)	-0.359 (inactive)	-0.583 (inactive)
[N-]=[N+]=NCc1ccccc1C[C@@]1(C(=O)NCc2ccccc2)N=C(c2ccc(OCCCO)cc2)O[C@@H]1c1ccccc1N=[N+]=[N-]	0.279	0.85 (inactive)	-0.806 (inactive)	0.805 (inactive)	1.39 (inactive)	1.49 (inactive)	0.423 (inactive)	-0.335 (inactive)	-0.686	-0.11	0.047 (inactive)	0.558	-2.37	0.321 (inactive)	-0.299 (inactive)	-0.147 (inactive)
O=C(NCC(F)(F)F)[C@@H]1c2ccccc2C(=O)N(Cc2cc(F)cc(C(F)(F)F)c2)[C@H]1c1ccc(CO)cc1	-0.16	-0.359 (inactive)	0.0875 (inactive)	0.94 (inactive)	0.221 (inactive)	0.933 (inactive)	0.647 (inactive)	-0.0858 (inactive)	0.867	-0.126	0.0811 (inactive)	0.663	-1.25	-2.64 (inactive)	-0.0626 (inactive)	-0.205 (inactive)
COCCCNC(=O)[C@@]1(Cc2ccccc2N=[N+]=[N-])COC(c2ccc(OCCCO)cc2)=N1	0.677	-1.68 (inactive)	-0.583 (inactive)	0.962 (inactive)	-0.76 (inactive)	0.483 (inactive)	0.349 (inactive)	0.746 (inactive)	0.895	0.0049	1 (inactive)	0.626	-2.06	-5.18 (inactive)	-0.0232 (inactive)	-0.101 (inactive)
CCCCCCc1nc(C2CC2)cc2c1[Si](C(C)C)(C(C)C)O[C@H]2c1ccccc1	-0.868	0.391 (inactive)	-0.749 (inactive)	0.423 (inactive)	0.0672 (inactive)	-0.553 (inactive)	-0.476 (inactive)	-0.594 (inactive)	-0.249	-0.0872	0.263 (inactive)	0.421	-0.358	-1.54 (inactive)	-0.507 (inactive)	-0.465 (inactive)
COC(=O)c1c(CC[C@@H](CO)NC(=O)N[C@H](Cn2cc(C3(O)CCCCC3)nn2)C(C)C)oc(C(C)=O)c1C(=O)OC	-0.752	-3.03 (inactive)	0.679 (inactive)	-4.51 (inactive)	-0.24 (inactive)	-0.834 (inactive)	1.4 (inactive)	0.669 (inactive)	0.0252	-0.102	0.0887 (inactive)	0.837	-2.24	-1.69 (inactive)	0.303 (inactive)	0.608 (inactive)
CCCCC=C[C@@H](NC(=O)c1ccc(-c2ccccc2)cc1)c1ccccc1	0.272	-0.447 (inactive)	-0.821 (inactive)	0.34 (inactive)	0.191 (inactive)	0.491 (inactive)	-0.335 (inactive)	-0.0289 (inactive)	-1.75	-0.0272	-0.464 (inactive)	-0.102	0.067	-3.89 (inactive)	-0.85 (inactive)	-1.37 (inactive)
[N-]=[N+]=NCc1ccccc1[C@H]1OC(c2ccc(OCCCO)cc2)=N[C@@]1(CCS(=O)(=O)c1ccccc1)C(=O)NCC(O)CO (some centres undefined)	0.044	0.323 (inactive)	-0.315 (inactive)	1.09 (inactive)	1.76 (inactive)	1.64 (inactive)	0.852 (inactive)	-0.679 (inactive)	0.0345	-0.0553	1.2 (inactive)	0.781	-2.41	-2.82 (inactive)	-0.0433 (inactive)	0.0231 (inactive)
CCCCCCCCCCC(O)C1C=CC2C(=O)N(C)C(=O)C2N1Nc1ccc([N+](=O)[O-])cc1[N+](=O)[O-] (centres undefined)	-1.62	0.869 (inactive)	-1.64 (inactive)	-1.39 (inactive)	0.695 (inactive)	0.945 (inactive)	-1.26 (inactive)	-0.459 (inactive)	-1.67	-0.0994	-0.0993 (inactive)	0.464	0.625	-3.99 (inactive)	0.496 (inactive)	-0.12 (inactive)
CN1C(=O)C2C=CC(C(O)c3cccc(O)c3)N(Nc3ccccc3)C2C1=O (centres undefined)	0.0748	0.655 (inactive)	-0.462 (inactive)	0.613 (inactive)	-0.159 (inactive)	0.837 (inactive)	-1.32 (inactive)	-0.17 (inactive)	-2.48	-0.0812	-0.252 (inactive)	-0.0631	0.655	-0.751 (inactive)	0.0011 (inactive)	0.118 (inactive)
CC(C)Cc1ccc(CN2CC[C@@H](NC(=O)Nc3ccccc3)C2)cc1	-5.14	-17.3 (active)	-9.38 (active)	0.545 (inactive)	0.294 (inactive)	-4.95 (inactive)	0.451 (inactive)	-0.748 (inactive)	-4.87	-0.209	-0.243 (inactive)	-0.238	-1.51	0.339 (inactive)	0.146 (inactive)	0.459 (inactive)
C[N+](C)(C)CCCCCCNC(=O)[C@H]1C[C@H]2C(=O)NCC(=O)N2[C@H]1c1ccc(O)cc1	0.767	-0.275 (inactive)	-0.301 (inactive)	-0.435 (inactive)	0.823 (inactive)	0.0387 (inactive)	-0.298 (inactive)	-0.785 (inactive)	-0.116	0.175	0.537 (inactive)	0.815	0.089	-2.39 (inactive)	-0.458 (inactive)	-0.132 (inactive)
Cc1ccc(S[C@]2(C(=O)NCC(F)(F)F)CC(=O)N(Cc3ccccc3C(F)(F)F)[C@@H]2c2ccc(CO)cc2I)cc1	0.719	-3.66 (inactive)	-2.62 (inactive)	0.196 (inactive)	-0.0623 (inactive)	-1.21 (inactive)	0.506 (inactive)	1.21 (inactive)	-1.15	0.531	-0.485 (inactive)	-0.0347	-0.115	-2.45 (inactive)	0.504 (inactive)	1.27 (inactive)
CCOC(=O)c1ccc(NC(=O)O[C@H]2[C@H](OC(=O)Nc3ccc4c(c3)OCO4)[C@H](OC(=O)Nc3ccc4c(c3)OCO4)[C@@H](OC)O[C@@H]2CO)cc1	-1.09	1.12 (inactive)	-1.55 (inactive)	-0.57 (inactive)	0.95 (inactive)	1.57 (inactive)	1.11 (inactive)	0.311 (inactive)	-1.36	0.32	1.4 (inactive)	0.863	-2.28	-6.83 (inactive)	-0.306 (inactive)	0.101 (inactive)
CC(C)(C)OC(=O)CC[C@]1(C(=O)NCc2ccccc2)N=C(c2ccc(OCCCO)cc2)O[C@H]1c1ccccc1CN=[N+]=[N-]	-1.08	0.103 (inactive)	-1.49 (inactive)	0.281 (inactive)	0.702 (inactive)	0.53 (inactive)	0.414 (inactive)	0.391 (inactive)	-0.551	0.0942	0.333 (inactive)	0.688	-2.39	-1.28 (inactive)	-0.654 (inactive)	-0.865 (inactive)
N#Cc1ccc(NN2C(C(O)c3ccc(F)cc3)C=CC3C(=O)N(c4ccccc4)C(=O)C32)cc1 (centres undefined)	-0.587	-0.0167 (inactive)	-0.388 (inactive)	0.37 (inactive)	0.695 (inactive)	0.222 (inactive)	-1.06 (inactive)	-0.405 (inactive)	-0.67	0.0651	0.536 (inactive)	0.634	-0.573	-0.0009 (inactive)	-0.0909 (inactive)	-0.0009 (inactive)
O=C1C2C=CC(C(O)c3ccccc3)N(Nc3ccccc3F)C2C(=O)N1c1ccccc1 (centres undefined)	0.688	-1.64 (inactive)	-1.07 (inactive)	-0.104 (inactive)	0.629 (inactive)	0.0428 (inactive)	-0.737 (inactive)	0.206 (inactive)	0.466	0.258	1.07 (inactive)	0.726	0.199	-3.79 (inactive)	0.237 (inactive)	0.0511 (inactive)
[N-]=[N+]=NCc1ccccc1C[C@]1(C(N)=O)N=C(c2ccc(OCCCO)cc2)O[C@H]1c1ccccc1	1	-0.198 (inactive)	-0.726 (inactive)	0.921 (inactive)	-0.786 (inactive)	1.4 (inactive)	0.146 (inactive)	0.98 (inactive)	-0.581	0.1	0.594 (inactive)	0.692	-1.42	-6.49 (inactive)	0.0449 (inactive)	0.43 (inactive)
